Shown are actives, neighbours in structure and some others; about 3% of the full set was active somewhere.
CHT block: inhibitors of human choline transporter CHT. CHT-expressing cells, membrane potential dye, choline response; active compounds read low. B-score at 10 µM. 310,000 compounds, 0.86% hits;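 active = B-score over 3 SD under the library average, and starting fluorescence ratio not unusually high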;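 also: choline stimulus applied at its EC90 after an EC20 pre-addition; B-score computed on integrated fluorescence ratio after choline addition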
Target sequence (Q9GZV3 whole entry, looked up): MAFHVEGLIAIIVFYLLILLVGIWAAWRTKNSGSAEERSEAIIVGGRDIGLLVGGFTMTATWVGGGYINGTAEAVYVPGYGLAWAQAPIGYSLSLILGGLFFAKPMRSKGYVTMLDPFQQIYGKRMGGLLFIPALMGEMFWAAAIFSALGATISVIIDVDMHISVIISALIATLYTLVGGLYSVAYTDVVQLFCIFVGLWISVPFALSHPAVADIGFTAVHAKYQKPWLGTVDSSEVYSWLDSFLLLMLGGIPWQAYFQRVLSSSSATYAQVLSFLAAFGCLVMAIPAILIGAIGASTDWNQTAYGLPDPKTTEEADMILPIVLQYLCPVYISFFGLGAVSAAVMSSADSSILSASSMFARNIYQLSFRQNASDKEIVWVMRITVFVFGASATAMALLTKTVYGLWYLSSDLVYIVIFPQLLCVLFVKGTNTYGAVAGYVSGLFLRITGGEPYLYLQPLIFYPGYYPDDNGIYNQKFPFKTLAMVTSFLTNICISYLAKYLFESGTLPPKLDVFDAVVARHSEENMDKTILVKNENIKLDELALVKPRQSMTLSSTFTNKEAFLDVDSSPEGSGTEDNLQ
NLRP3 yeast inh: blocks the NALP3 inflammasome reconstituted in yeast; Yeast reconstituted NLRP3/ASC/caspase-1, beta-gal luminescence, 24 h; inhibition, % at 10 µM; 330,000 compounds, 0.39% hits;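 active = inhibition of 50% or more; inactive = inhibition below 50%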;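 also: plate controls were induced DMSO wells for no effect and uninduced yeast grown without galactose for full effect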
A1 inh: inhibitors of the anti-apoptotic protein A1, read as caspase activation. MEF A1-2A-BIM cells, Caspase-Glo 3/7 luminescence, 3 h; percent of clofoctol response, vehicle zero. caspase activation, % (concentration not given with the values). 330,000 compounds, 0.066% hits;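 active = over half of replicate activation scores above 10%, or exactly half above 10 with the replicate mean above 10; inconclusive = replicate mean below 10 yet half the replicates above 10; inactive = over half of replicates below 10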
NALP1 yeast inh: blocks the NALP1 inflammasome reconstituted in yeast | inhibition, % at 10 µM | 280,000 compounds, 0.61% hits | S. cerevisiae NALP1/ASC/caspase-1 growth, X-gal OD620, 72 h; in the data active = inhibition mostly above about 24%, no sharp cut-off; inactive = mostly below about 32%
CHT PAM: allosterically activates the human high affinity choline transporter; Q9GZV3; CHT-expressing cells, membrane potential dye, choline EC20; active compounds read high; LV-AA mutant CHT in HEK293 cells; B-score at 10 µM; 310,000 compounds, 0.49% hits; AID 488977;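 active = initial fluorescence not abnormally high and integrated response B-score, plate-corrected, over 3 SD above library mean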
Mot1-301 SUMO: SUMOylation pathway inhibition by Mot1-301 growth rescue. S. cerevisiae Mot1-301 growth rescue, ATP luminescence, 38.5C; percent above DMSO median, 100 means doubled. growth rescue, % at 18.8 µM. 320,000 compounds, 1% hits;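 active = every valid replicate shows activation above 250% relative to neutral control wells; inactive = the rest, any valid replicate at or below 250%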;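 also: OY570 slx delta 5 strain wells were the positive control but not used for scaling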
* hit, by the source's call; i = inactive; u = inconclusive; x = not tested or not shown; ! = a repeat was not active.

SMILES | CHT block | NLRP3 yeast inh | A1 inh | NALP1 yeast inh | CHT PAM | Mot1-301 SUMO
COC(=O)c1ccc(N2C(=O)CC(N(C)CCc3ccc(OC)c(OC)c3)C2=O)cc1 (centres undefined) | i | 28 | 0 | 3 | i | 303*
Cc1cc(C)cc(N2CC(C(=O)Nc3cc(C)on3)CC2=O)c1 (centres undefined) | i | 14 | 0 | 18 | i | 341*
CCc1ccc(C(C(=O)NC2CCCC2)N(C(=O)/C=C/C(=O)Nc2cc(C)on2)c2ccccc2C)cc1 (centres undefined) | i | -4 | 2 | -25 | i | -1
CN(Cc1ccccc1)C(=O)COC(=O)c1ccc(Br)o1 | x | 7 | 0 | x | x | 2
O=c1oc2cc(OCCO)ccc2c2c1CCCC2 | i | 19 | 0 | x | i | 11
COc1ccccc1C(=O)Nc1nnc(S(=O)(=O)N2CCCCCC2)s1 | i | 4 | 0 | 16 | i | 337*
Cc1cccn2c(=O)c3cc(C(=O)NC4CCCCC4)c(=N)n(Cc4ccccc4)c3nc12 | i | 5 | -1 | 13 | i | -1
CC1CCCCC1NC(=O)C1CCN(S(=O)(=O)c2ccc3c(c2)CCC(=O)N3)CC1 (centres undefined) | i | 10 | 0 | 32* | i | 2
CCOC(=O)c1nnc(-c2cccs2)nc1NC(C)C | i | 22 | 0 | 24* | i | 3
CC(C)C[C@@H](CO)N1CCN(Cc2ccccc2)CCC1=O | i | 16 | 0 | 10 | i | -12
CCOC(=O)C1(CCOc2ccccc2)CCN(Cc2ccc(O)c(OCC)c2)CC1 | i | 18 | 0 | 1 | i | 22
O=C(NCc1ccccc1)C1CC(=O)N(C2CCCCC2)C1 (centres undefined) | i | 19 | -1 | 0 | i | 318*
COc1ccc(C(=O)C(/C=N/O)=N/Nc2ccc(F)cc2)cc1 | i | 35 | 0 | 20* | i | -6
CCCN(C1CCS(=O)(=O)C1)S(=O)(=O)c1ccc2ccccc2c1 (centres undefined) | x | 10 | 0 | x | x | 7
COc1ccc(-n2c(-c3ccc(Br)cc3)c[n+]3c2CCC3)cc1 | i | 12 | 0 | 9 | i | -8
CCCn1c(SCc2nc3ccccc3s2)n[nH]c1=O | i | -4 | 0 | 33* | i | -11
CCCCCc1cc(=O)oc2c(C(CCN3CCCC(C)C3)c3cc(OC)c(OC)c(OC)c3)c(OC)cc(OC)c12 (centres undefined) | i | 23 | -1 | 4 | i | 74
Cc1cc(NC(=O)CCN2CCCCC2)ccc1Br | i | 17 | 1 | 30 | i | -11
O=C(c1ccc(-c2ccccc2)cc1)C1CCCN(C(=O)c2ccncc2)C1 (centres undefined) | i | -2 | 0 | -14 | i | 32
Cc1cc(-c2ccc(/C=N/n3cnnc3)o2)c(C)c([N+](=O)[O-])c1 | i | 4 | -1 | 2 | 11* | 12
C#CCNC(=O)C1=C[C@@H](C(C)(C)C)C[C@@H](OCc2ccc(CO)cc2)O1 | i | 12 | 0 | 30* | i | 185
COC(=O)c1cc(NC(=O)c2ccc([N+](=O)[O-])cc2)c(=O)oc1C | i | 9 | -1 | 8 | i | 975*
CCOc1ccc2c(=O)c(Oc3ccccc3OCC)coc2c1 | i | 23 | -1 | 44* | i | -12
O=[N+]([O-])/C=C/c1cn(Cc2ccc(Cl)cc2)c2ccccc12 | i | 15 | 9.1* | 28 | i | 270
O=C(NCCc1ccccc1)C(=O)Nc1ccc([N+](=O)[O-])cc1 | i | 2 | 0 | 30* | i | -9
SMILES | CHT block | NLRP3 yeast inh | A1 inh | NALP1 yeast inh | CHT PAM | Mot1-301 SUMO
Oc1ccc(/C=N/N2CCN(C3c4ccccc4-c4ccccc43)CC2)cc1O | i | 28 | 29* | 9 | i | -25
Cc1cccc(Cn2c(N3CCN(C)CC3)nc3c2c(=O)[nH]c(=O)n3C)c1 | i | 22 | 0 | 10 | i | -9
CC(C#N)Sc1ccc(S(=O)(=O)N2CCCC2)cn1 (centres undefined) | x | 14 | 0 | x | x | 4
COc1ccc(S(=O)(=O)N(C(=O)c2ccncc2)c2ccc(OC(=O)c3ccncc3)cc2)cc1 | i | 18 | 2 | -1 | i | 309*
CN(C)CCCNS(=O)(=O)c1ccc(Cl)s1 | i | 6 | -1 | 30* | i | -1
CCOC(=O)C(=O)NNc1ccc(F)cc1 | i | 29 | 1 | x | i | 413*
O=[N+]([O-])c1cc(Cl)cc(/C=N/NC(=S)Nc2ccc(S(=O)(=O)N3CCOCC3)cc2)c1O | -8.8* | 13 | 0 | -1 | i | -5
O=C(CN1C(=O)NC2(CCCCCCC2)C1=O)NC(=O)NCc1ccco1 | i | 14 | 0 | 12 | i | 337*
Cn1c(CNC(=O)CCNC(=O)c2ccc(F)c(F)c2)cc(=O)n(C)c1=O | i | 23 | 0 | 17 | i | 18
N#Cc1ccc(N=c2ssnc2Cl)cc1 | i | 17 | -2 | -16 | i | 303*!
CCOc1ccc(C(=O)C(C)OC(=O)c2nc(Cl)ccc2Cl)cc1 (centres undefined) | i | 17 | 0 | x | i | -25
CC1CCCN(C(=O)c2ccc3c(c2NCCO)C(=O)c2ccccc2C3=O)C1 (centres undefined) | -5.4* | 9 | 1 | 0 | i | -4
Cc1ccc(S(=O)(=O)N2CCN(C(=O)CSCc3ccc(C(C)C)cc3)CC2)cc1 | x | 28 | 0 | x | x | 8
CCOc1ccc(CN2CCN(CC(O)Cn3c4ccccc4c4ccccc43)CC2)cc1 (centres undefined) | i | 39 | 0 | 77* | i | 22
CCOC(=O)c1cnc2ccc(OCC)cc2c1N1CCN(c2ccccc2OC)CC1 | i | 9 | 0 | 6 | i | -16
Cc1ccc(S(=O)(=O)NCc2ccccn2)cc1C | i | 9 | 1 | 14 | i | 4
CCCCNC(=O)c1cn(CC)c2ccc(S(=O)(=O)N3CCCCCC3)cc2c1=O | i | 2 | 0 | 1 | i | 17
O=C1NC(Cc2ccccc2)c2nc3cc(Cl)ccc3c(=O)n2-c2ccccc21 (centres undefined) | x | 8 | -1 | x | x | 22
C1=C(c2ccccc2)CCN(c2nc3ccccc3n3cnnc23)C1 | i | 13 | 0 | 41* | i | 4
COc1cc(CNCCc2ccc(S(N)(=O)=O)cc2)ccc1OCC(=O)N1CCCCC1 | i | 11 | 0 | 12 | i | 159
